Source: PubChem BioAssay (National Center for Advancing Translational Sciences (NCATS))
An excerpt weighted towards active compounds, which were near 6% of everything screened.
DRD3 agonist: qHTS of D3 Dopamine Receptor Agonist: qHTS. D(3) dopamine receptor (Homo sapiens), P35462. D3R DiscoveRx beta-arrestin cells, luminescence, 90 min. max activation, %. actives 0.58% (n = 410,000); in the data active means max activation above about 30%; further: 0% is about no effect
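Agonist-mode cell screen: cells plated at 1500/well and incubated overnight at 37 °C, then exposed to library compounds for 90 min at 37 °C. Detection reagent was added for 30–60 min at room temperature, and luminescence was read.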
D1 antag: Antagonist of Human D 1 Dopamine Receptor: qHTS; D(1A) dopamine receptor (Homo sapiens), P21728; HEK293 TREx D1 cells, calcium flux, dopamine EC80; active compounds read low; activity change, negative = inhibition, % at 10 µM; actives 3.2% (n = 360,000); AID 504652, 2011; in the data active means activity change below about -30%; further: on the % scale 0 is the no-effect control and ±100 the full control effect
Target sequence (P21728 whole entry, looked up): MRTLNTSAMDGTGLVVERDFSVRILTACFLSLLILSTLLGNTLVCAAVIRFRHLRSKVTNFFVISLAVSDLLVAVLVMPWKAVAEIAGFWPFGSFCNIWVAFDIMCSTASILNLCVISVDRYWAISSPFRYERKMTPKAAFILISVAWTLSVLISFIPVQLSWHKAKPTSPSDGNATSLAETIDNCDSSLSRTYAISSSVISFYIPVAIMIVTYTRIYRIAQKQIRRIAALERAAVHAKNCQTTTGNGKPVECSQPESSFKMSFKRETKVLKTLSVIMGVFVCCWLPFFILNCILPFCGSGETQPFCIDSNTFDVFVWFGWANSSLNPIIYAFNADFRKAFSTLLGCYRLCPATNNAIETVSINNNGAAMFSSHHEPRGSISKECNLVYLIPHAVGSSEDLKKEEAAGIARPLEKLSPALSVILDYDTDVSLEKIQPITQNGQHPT
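Tetracycline-induced HEK293 Trex D1 cells, force-coupled to calcium, dye-loaded; compounds added and read 180 s, then EC80 dopamine added and calcium flux tracked kinetically another 180 s.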
D1 ag: Allosteric Agonists of the Human D1 Dopamine Receptor: qHTS; activation, % at 2 µM; HEK293 T-REx D1 cells, calcium flux, agonist mode; actives 1% (n = 360,000); in the data active means activation above about 30%; further: 0% is about no effect
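Inducible HEK293 T-REx D1 cells, force-coupled to calcium signalling, were plated at 4000 cells/well with tetracycline and held overnight at 30 C. After no-wash calcium dye loading, compound-evoked calcium rise over 180 s flagged agonists.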
D3 antag: qHTS of D3 Dopamine Receptor Antagonist: qHTS. D3R cells, DiscoveRx beta-arrestin luminescence, antagonist mode; active compounds read low. max response, negative = inhibition, %. actives 2.5% (n = 360,000). AID 652054, 2013; in the data active means max response below about -50%; further: on the % scale 0 is the no-effect control and ±100 the full control effect
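Cells expressing the human receptor were seeded at 1500 cells/well, incubated overnight at 37 degrees C in 5% CO2, then exposed to library compounds with dopamine controls for 90 minutes at 37 degrees C before luminescent detection.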
D1 potentiator: Potentiators of Human D1 Dopamine Receptor: qHTS; HEK293 TREx D1 cells, calcium flux, dopamine EC20 potentiation; AID 504651, 2011; potentiation, % at 10 µM; D(1A) dopamine receptor (Homo sapiens), P21728; actives 0.036% (n = 360,000); in the data active means potentiation above about 30%; further: 0% is about no effect
Active calls of the source: *; ? = inconclusive; . = no result given.

SMILES | DRD3 agonist | D1 antag | D1 ag | D3 antag | D1 potentiator
Cc1c(C(=O)c2ccc(Cl)c(Cl)c2)cnc2cc3c(cc12)OCO3 | 2.2 | 1.6 | 2.5 | -55.8* | 0.7
COc1cc(C2C(C(C)=O)=C(O)C(=O)N2CCc2c[nH]c3ccccc23)ccc1O (centres undefined) | -0.4 | -17.2 | 2.8 | -55.5* | -6.4
N#Cc1ccccc1NC(=O)CSc1ncn[nH]1 | -16.5 | -34.9* | 0.9 | . | -2.6
Nc1nonc1-n1nnc(C(=O)N/N=C/c2cccc(Cl)c2)c1-c1ccc2c(c1)OCO2 | 3.2 | -4.7 | 6.9 | 6.3 | -0.9
CC(=O)CC1(O)C(=O)Nc2ccccc21 (centres undefined) | 0.8 | 1.4 | 2.5 | 15.4 | 3.0
COc1c(C(=O)Nc2ccc(CN3CCOCC3)cc2)cc2ccccc2c1Br | 0.0 | -30.7* | 13.0 | -15.9 | -2.4
CN(C)S(=O)(=O)Oc1ccsc1C(=O)Nc1ccc(Cl)c(Cl)c1 | -6.1 | -55.4* | 35.6* | -14.5 | -7.4
O=C1COc2ccc(N3C(=O)C=CC3=O)cc2N1 | . | 0.6 | 1.7 | . | 1.6
COc1ccccc1/C=C/CN1CCN(Cc2ccc(C)o2)C(CCO)C1 (centres undefined) | -14.1 | 3.0 | 1.3 | -77.2* | -6.0
Cc1ccc(C(=O)Nc2cccc(C(=O)O)c2)cc1S(=O)(=O)N1CCCC1 | 1.0 | -39.6* | -2.9 | . | 2.6
O=C(CCCN1C(=O)/C(=C\c2cccc(Br)c2)SC1=S)Nc1ccc(C(=O)O)cc1 | -0.1 | . | . | -7.4 | .
COc1ccccc1C(=O)NCCC(=O)NCC(c1ccccc1OC)N1CCCC1 (centres undefined) | 1.4 | 2.8 | 1.6 | -0.3 | -0.9
N#C/C(=C\c1ccc(-c2ccccc2C(=O)O)o1)c1nc2ccccc2[nH]1 | -4.0 | -2.9 | 38.2* | 2.2 | -0.8
c1ccc(-n2c(SCC3CCCCO3)nnc2-c2cccs2)cc1 (centres undefined) | -10.3 | -31.9* | 2.5 | 0.0 | 0.4
Cn1cc(C(=O)N/N=C/c2ccc(Br)c([N+](=O)[O-])c2)c2ccccc21 | -20.8 | -2.4 | -0.3 | -67.1* | -3.7
CC(C)(C)c1cc(CCC(=O)NNC(=S)NC(=O)c2ccccc2)cc(C(C)(C)C)c1O | -20.3 | -66.3* | 132.5* | -78.5* | 18.1
COc1ccc(C(=O)ON=C2CCN(c3ccc([N+](=O)[O-])cc3)CC2)cc1 | 10.5 | -1.6 | 14.9 | 10.0 | 7.6
O=C(Nc1ccccc1C(=O)N1CCN(Cc2ccccc2)CC1)c1ccc(F)cc1 | -10.2 | 12.3 | 1.3 | -15.3 | 0.3
O=C(N/N=C/c1ccco1)c1cc(-c2ccc(Cl)s2)[nH]n1 | -5.6 | -43.4* | 28.3 | 3.0 | -1.1
O=C(c1ccccc1)c1ccc(Sc2ccc([N+](=O)[O-])cc2)cc1 | 6.4 | -31.0* | 15.7 | -6.9 | -2.2
Cc1c(N)nc(C(CC(N)=O)NCC(N)C(N)=O)nc1C(=O)NC(C(=O)NC(C)C(O)C(C)C(=O)NC(C(=O)NCCc1nc(-c2nc(C(=O)NCCCN[C@@H](C)c3ccccc3)cs2)cs1)C(C)O)C(O[C@@H]1O[C@@H](CO)[C@@H](O)[C@H](O)[C@@H]1O[C@H]1O[C@H](CO)[C@@H](O)[C@H](OC(N)=O)[C@@H]1O)c1cnc[nH]1 (some centres undefined) | 5.6 | . | . | . | .
O=S(=O)(c1ccc(Cl)cc1)c1snnc1-c1ccccc1 | -10.0 | -19.5 | 6.6 | -64.3* | -3.4
c1ccc(N=NC2=NN(c3ccccc3)CS2)cc1 | -10.6 | . | . | ? | .
CCOC(=O)C(=CNc1ccc(O)c(C(=O)OC)c1)C(=O)OCC | 56.9* | . | . | 158.6 | .
COCc1cc(C)nc(SCc2ccccc2Cl)c1C#N | -6.5 | 7.2 | 6.4 | 0.3 | -1.4
SMILES | DRD3 agonist | D1 antag | D1 ag | D3 antag | D1 potentiator
CC(C)(C)C(=O)c1sc2nc(-c3cccs3)cc(C(F)(F)F)c2c1N | 0.5 | -4.5 | -0.4 | -19.1 | -0.7
N#Cc1ccccc1OCCCNC1CCCC1 | -4.5 | 11.3 | 9.0 | -80.1* | -4.3
O=C(CCN1CCN2CCCC2C1)N1c2ccccc2Sc2ccc(Cl)cc21 (centres undefined) | -16.1 | -16.3 | 10.8 | -53.8* | -7.7
COc1ccccc1N1CCN(CC(=O)Nc2ccc3c(c2)OCCO3)CC1 | -17.1 | 2.0 | -4.4 | -26.8 | 1.1
O=C(Nc1ccccc1C(=O)OCc1cc(=O)n2ccsc2n1)c1cccc(F)c1 | -9.1 | -13.7 | 4.3 | . | 0.4
CCC1=NN(C(=O)C(=O)Nc2ccccc2OC)C(O)(C(F)(F)F)C1 (centres undefined) | -20.6 | 5.4 | -2.6 | 20.5 | -2.3
CN1CCN(C(c2cccc(Cl)c2)c2ccccc2Cl)CC1 (centres undefined) | -21.7 | 4.3 | 22.2 | -80.8* | -1.8
Cc1oc(-c2ccccc2F)nc1CS(=O)(=O)CC(=O)N1CCN(c2ccc(Cl)cc2)CC1 | 0.2 | -18.5 | 4.7 | . | -3.0
COC(=O)C1=C(C)N(Cc2ccccc2)C(=NCc2ccccc2)N[C@H]1c1cccc(C(F)(F)F)c1 | 32.7* | . | . | 22.0 | .
CC1=C(C(=O)Nc2ccccc2C)C(c2cccnc2)n2nc(SCc3ccccc3)nc2N1 (centres undefined) | 6.8 | -37.7* | 3.3 | . | -5.0
CC(C)Nc1nc(Nc2ccc(F)cc2)c2sccc2n1 | 3.2 | . | . | 1.8 | .
CCOC(=O)c1sc(NC(C)=O)cc1C | -9.1 | 3.0 | -0.4 | 0.0 | -13.6
COc1ccc(C(=O)C2CCCN(Cc3ccc(C#CCCO)cc3)C2)c(OC)c1 (centres undefined) | -18.9 | -2.3 | 9.4 | -115.6* | -4.0
COc1ccc(C(=O)NCC(c2ccc(N(C)C)cc2)N2CCCC2)c(OC)c1 (centres undefined) | -20.3 | -8.3 | -1.3 | . | 1.6
CC[C@@]12C(=O)N(c3cccc(Br)c3)C(=O)N1[C@H](c1ccc(Cl)cc1)[C@@H]1C(=O)N(C3CCCCC3)C(=O)[C@@H]12 | 0.8 | -9.7 | 0.5 | 38.0 | 3.1
O=C(CSc1nnc(NC2CC2)s1)c1ccc[nH]1 | 3.4 | . | . | -17.7 | .
Cc1ccc(S(=O)(=O)/N=C2\C=C(Nc3cccc(C(=O)O)c3)C(=O)c3ccccc32)c(C)c1 | -26.7 | 1.7 | -2.2 | -71.5* | 0.6
COC(=O)c1ccc(N2CCN(CC(=O)c3ccc(-c4ccccc4)cc3)CC2)c([N+](=O)[O-])c1 | -3.4 | -34.3* | 1.6 | 0.0 | -7.8
